# According to PubChem BioAssay (NCI):
# Compounds without any hit were thinned out: in the full panel of roughly 79,000, 15% have a hit. Unmarked numbers belong to inactive results. Activity calls are given as the source filed them. Rule as the data show it: active = growth inhibition above about 70%; inactive = the rest.
# How the values were obtained:
# [1] = NCI Yeast Anticancer Drug Screen. Data for the rad50 strain (AID 155);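 also: 0% = growth of vehicle-only cultures of the same strain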; conditions: S. cerevisiae rad50 strain growth inhibition, hits give high values
# Procedure, shortened: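 Inhibition values express reduced yeast growth in compound-treated cultures relative to vehicle-treated controls.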
# [2] = NCI Yeast Anticancer Drug Screen. Data for the mec2-1 strain (AID 157); conditions: S. cerevisiae mec2-1 strain, hits give high values
# Procedure, shortened: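 Vehicle-treated cultures served as reference for growth inhibition of compound-exposed mec2-1 yeast.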
# [3] = NCI Yeast Anticancer Drug Screen. Data for the sgs1 mgt1 strain (AID 161);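 also: 0% = growth of cultures given vehicle only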; conditions: S. cerevisiae sgs1 mgt1 strain, hits give high values
# Procedure, shortened: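 Test agents were incubated with a DNA-repair-mutant yeast strain. Growth was then read and compared against vehicle-treated controls.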
# [4] = NCI Yeast Anticancer Drug Screen. Data for the cln2 rad14 strain (AID 165);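 also: 0% = growth equal to vehicle treated cultures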; conditions: S. cerevisiae cln2 rad14 strain, hits give high values
# Procedure, shortened: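 Each compound was tested on cln2 rad14 yeast. Inhibition of growth was calculated against vehicle-exposed controls.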
# [5] = NCI Yeast Anticancer Drug Screen. Data for the bub3 strain (AID 167); conditions: S. cerevisiae bub3 mutant strain, hits give high values
# Procedure, shortened: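 Steps: expose the mutant yeast strain to compound; grow alongside vehicle-treated cultures; measure growth; express inhibition against the vehicle cultures.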
# [6] = NCI Yeast Anticancer Drug Screen. Data for the mlh1 rad18 strain (AID 175); conditions: S. cerevisiae mlh1 rad18 strain growth inhibition, hits give high values
# Procedure, shortened: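 Vehicle-treated cultures served as the reference for growth inhibition in a yeast strain carrying DNA damage repair alterations exposed to each compound.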
# [7] = at 5.0 µM (retest, dose inferred, filed as 0.5)
# [8] = at 50.0 µM (retest, dose inferred, filed as 5.0)
SMILES,"growth inhibition [1, 7]","growth inhibition [1, 8]",growth inhibition ([1]; at 50.0 µM),"growth inhibition [2, 7]","growth inhibition [2, 8]",growth inhibition ([2]; at 50.0 µM),"growth inhibition [3, 7]","growth inhibition [3, 8]",growth inhibition ([3]; at 50.0 µM),"growth inhibition [4, 7]","growth inhibition [4, 8]",growth inhibition ([4]; at 50.0 µM),"growth inhibition [5, 7]","growth inhibition [5, 8]",growth inhibition ([5]; at 50.0 µM),"growth inhibition [6, 7]","growth inhibition [6, 8]",growth inhibition ([6]; at 50.0 µM)
COc1ccc(CSC2=C(C#N)C(=O)NC3(CCCCC3)S2)cc1,23%,11%,3.6%,-1%,4%,2.25%,23%,14%,6.2%,-1%,16%,28.5%,6%,6%,-13.2%,18%,-2%,7.75%
CC(NNC(=S)N1CCCC1)c1cccnn1 (configuration not stated),98% (active),99% (active),89% (active),91% (active),99% (active),92.3% (active),97% (active),99% (active),88.6% (active),96% (active),99% (active),90.5% (active),98% (active),99% (active),91.2% (active),97% (active),99% (active),85.3% (active)
COc1ccc(OC2OC(COC(c3ccccc3)(c3ccc(OC)cc3)c3ccc(OC)cc3)C(O)C(O)C2O)cc1 (configuration not stated),4%,98% (active),97.5% (active),-10%,98% (active),97% (active),9%,69%,98.1% (active),11%,98% (active),97.6% (active),4%,99% (active),95.5% (active),-11%,98% (active),96.7% (active)
COC12C(COC(N)=O)C3=C(C(=O)C(C)=C(N)C3=O)N1CC1C2N1C(=O)c1ccc(Cl)c(Cl)c1 (configuration not stated),32%,93% (active),82.2% (active),29%,96% (active),85.3% (active),12%,95% (active),89.2% (active),11%,94% (active),80.5% (active),22%,95% (active),83.8% (active),37%,95% (active),88% (active)
